Screening results (PubChem BioAssay)
BAZ2B block: BAZ2B (human) inhibition. AlphaScreen BAZ2B-H3K14Ac peptide displacement. Q9UIF8. Potency, µM (series often up to 114 µM), most hits filed as inhibitors. hit rate 4.4% among 360,000; note: nearly all actives have a fitted effect of over 60% in size
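AlphaScreen displacement: compounds (up to 110uM) incubated 30 min at room temperature with a preformed 50 nM BAZ2B/50 nM biotinylated H3K14Ac peptide complex in PBS pH 7.4 with Tween-20. Donor and acceptor beads at 10 ug/mL final added, 20 min light-protected before reading.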
Sfp PPTase inh: blocks B. subtilis Sfp PPTase activity; Q9F4F7; Biochemical Sfp PPTase activity, qHTS; Potency, µM, hits mostly inhibitors; hit rate 3.5% among 310,000;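 note: the enzyme is Sfp with the accession as filed and its product quenches rhodamine fluorescence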
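Compounds were incubated with enzyme (final 15 nM) for 15 min at room temperature before substrate addition started the reaction. Fluorescence at 525 nm excitation, 598 nm emission was recorded immediately and after 30 minutes.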
JMJD2A Tudor: inhibitors of human JMJD2A Tudor domain | O75164 | AlphaScreen JMJD2A-Tudor / H3K4me3 peptide binding | Potency, µM (titrated, usually from 114 µM), usual class: inhibitors | hit rate 4.4% among 390,000; note: nearly all actives have a fitted effect of over 50% in size
HP1b binding inh: inhibitors of HP1-beta chromodomain binding to methylated histone tails | AlphaScreen HP1-beta / biotin-H3K9me3 peptide binding | Potency, µM (doses to about 114 µM), usual class: inhibitors | hit rate 0.56% among 390,000 | AID 540317; note: nearly all actives have a fitted effect of over 70% in size
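AlphaScreen: HP1-beta (50 nM) preformed 30 min with biotin-H3(1-18)K9me3 peptide (50 nM) in PBS pH 7.4, 0.01% Tween-20. Compound added for 30 min at RT, then streptavidin donor/nickel chelate acceptor beads (10 ug/mL) for 30 min.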
L3MBTL1 block: L3MBTL1 (human) inhibition | AID 485360 | Potency, µM (titrated, usually from 57.1 µM), actives largely listed as inhibitors | hit rate 0.66% among 230,000 | Q9Y468 | AlphaScreen L3MBTL1–H3K9me1 peptide binding; note: nearly all actives have a fitted effect of over 60% in size
Target sequence (Q9Y468 whole entry, looked up): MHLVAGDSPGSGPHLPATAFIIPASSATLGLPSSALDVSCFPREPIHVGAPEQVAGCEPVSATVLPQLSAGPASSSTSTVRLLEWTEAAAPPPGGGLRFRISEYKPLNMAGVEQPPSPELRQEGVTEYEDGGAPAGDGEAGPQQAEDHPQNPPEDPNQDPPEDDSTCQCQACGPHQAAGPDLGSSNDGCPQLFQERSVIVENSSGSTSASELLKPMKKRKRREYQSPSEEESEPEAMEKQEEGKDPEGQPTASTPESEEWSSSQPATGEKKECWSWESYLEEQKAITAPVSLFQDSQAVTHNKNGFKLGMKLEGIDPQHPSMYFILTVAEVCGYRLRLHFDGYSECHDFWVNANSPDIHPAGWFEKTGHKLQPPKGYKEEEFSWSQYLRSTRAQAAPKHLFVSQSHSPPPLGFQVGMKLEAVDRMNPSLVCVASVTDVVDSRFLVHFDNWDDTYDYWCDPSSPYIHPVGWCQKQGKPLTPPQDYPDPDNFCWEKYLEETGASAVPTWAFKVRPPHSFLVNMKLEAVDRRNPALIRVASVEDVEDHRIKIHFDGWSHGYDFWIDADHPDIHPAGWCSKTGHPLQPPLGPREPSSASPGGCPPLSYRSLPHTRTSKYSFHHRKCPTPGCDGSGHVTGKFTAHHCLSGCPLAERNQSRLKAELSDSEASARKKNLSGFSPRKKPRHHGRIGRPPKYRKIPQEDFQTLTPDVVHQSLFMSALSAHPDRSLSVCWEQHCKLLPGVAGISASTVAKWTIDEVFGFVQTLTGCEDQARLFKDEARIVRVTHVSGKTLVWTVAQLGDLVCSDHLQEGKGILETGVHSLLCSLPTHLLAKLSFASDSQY
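L3MBTL1 50 nM + b-AHA-H3(1-15)K9me1 75 nM, 30 min RT; compound added, 30 min RT; streptavidin donor/Ni-chelate acceptor beads 10 ug/mL each final, 30 min RT dark; AlphaScreen read.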
G9a inh: blocks human histone lysine methyltransferase G9a. G9a H3K9 monomethylation, AlphaScreen, 2 h. hit rate 8.8% among 350,000. Potency, µM (titrated, usually from 102 µM), actives largely listed as inhibitors. Q96KQ7; note: nearly all actives have a fitted effect of over 75% in size
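Using a bead-based AlphaScreen, monomethylated H3K9 product from 2 h room-temperature reactions (G9a 20 nM, peptide 500 nM, SAM 20 uM) was detected with 0.5 ug/mL rabbit anti-H3K9me1 antibody.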
Each line names hits and unclear results; the compound was inactive in the other large screens. Compounds with a hit are over-represented: about 12% of the library has one in this group of screens. Calls come from the whole dose curve; as a rule, active = well fitted curve in the direction sought with a large enough effect; inconclusive = small, poorly fitted or top-dose-only effect, or another doubt; inactive = no such curve, though single readings can be large; an effect the other way counts as inactive or inconclusive.

O=C(CSc1ccc([N+](=O)[O-])cc1)Nc1cccc(S(=O)(=O)Nc2ccccc2F)c1	Sfp PPTase inh 45µM, JMJD2A Tudor inconclusive, HP1b binding inh inconclusive, G9a inh inconclusive
O=C(O)c1ccc(CSc2nnnn2-c2ccc(F)cc2)cc1	none (no result: L3MBTL1 block)
CCCCC(=O)Nc1nnc(-c2ccco2)o1	BAZ2B block 79.4µM, JMJD2A Tudor 10µM
COc1ccc(C(=O)NC(=S)N2CCC(C)CC2)cc1	G9a inh 16µM (no result: L3MBTL1 block)
COc1ccc(C(=O)CSc2nnc(-c3ccco3)c(-c3ccco3)n2)cc1	BAZ2B block 20µM, Sfp PPTase inh 8.9µM, JMJD2A Tudor 22µM, HP1b binding inh inconclusive, L3MBTL1 block inconclusive, G9a inh 8.9µM
Cc1nc(CN2CCN(S(=O)(=O)c3c(Cl)cc(Br)cc3Cl)CC2)cs1	BAZ2B block 79µM, JMJD2A Tudor 35µM, G9a inh 22µM (no result: Sfp PPTase inh)
N=C1/C(=C\c2ccc(OC(=O)c3ccco3)cc2)C(=O)N=C2SC=NN12	JMJD2A Tudor inconclusive (no result: BAZ2B block, L3MBTL1 block)
CCCC(=O)Nc1nnc(SCC(=O)N2C(C)CCCC2C)s1 (configuration not stated)	none (no result: L3MBTL1 block)
CC1CCN(CC(=O)Nc2sc3c(c2C#N)CCC3)CC1	none
CC1CCc2c(sc(NC(=O)COC(=O)c3ccc(O)cc3)c2C#N)C1 (configuration not stated)	Sfp PPTase inh inconclusive, JMJD2A Tudor inconclusive, G9a inh 40µM
COc1ccccc1NC(=O)c1ccc(-c2nc(COc3ccc(C)cc3)c(C)o2)cc1	G9a inh inconclusive (no result: Sfp PPTase inh, L3MBTL1 block)
O=C(NN=Cc1ccccc1O)C1CC1	none (no result: BAZ2B block, Sfp PPTase inh, L3MBTL1 block, G9a inh)
Cc1ccccc1-n1nc2c(c1NC(=O)c1c(-c3ccccc3Cl)noc1C)CSC2	none
CCn1c(SCC(=O)N2CCN(c3ccccc3F)CC2)nnc1-c1ccoc1C	JMJD2A Tudor 50µM, G9a inh inconclusive (no result: L3MBTL1 block)
COC(=O)[C@@H]1CCCN1C(=O)[C@@H](C)CO	none (no result: BAZ2B block, JMJD2A Tudor, HP1b binding inh, L3MBTL1 block, G9a inh)
COc1ccccc1N1CCN(CC(=O)c2ccc3ccn(C(C)=O)c3c2)CC1	Sfp PPTase inh inconclusive, G9a inh 11.2µM (no result: L3MBTL1 block)
CCc1cc(C(=O)Nc2cc(S(=O)(=O)N(CC)CC)ccc2N2CCN(C)CC2)sc1C	G9a inh 35µM (no result: Sfp PPTase inh)
CC(C)Sc1nc(N2CCOCC2)c2c(c1C#N)CC(C)(C)N(C)C2	JMJD2A Tudor 11µM (no result: L3MBTL1 block)
COc1cc(C2/C(=C(\O)c3cc(C)ccc3C)C(=O)C(=O)N2CCN(C)C)ccc1O (configuration not stated)	G9a inh 50µM
Cc1ccc(S(=O)(=O)N2CCN(C(=O)c3ccc(Br)o3)CC2)c(C)c1	G9a inh 79.4µM (no result: L3MBTL1 block)
CN1CCN(c2ncnc3ccc(-c4cccnc4)cc23)CC1	none (no result: BAZ2B block, JMJD2A Tudor, HP1b binding inh, L3MBTL1 block)
COc1ccc(-c2ncc3ccccn23)cc1	Sfp PPTase inh 79.4µM, L3MBTL1 block inconclusive
CC1=C(C(=O)Nc2ccccc2)C(c2ccc(C)o2)n2c(s/c(=C\c3ccco3)c2=O)=N1 (configuration not stated)	BAZ2B block 50µM, Sfp PPTase inh 50µM, G9a inh inconclusive (no result: L3MBTL1 block)
COc1ccc(C(=O)CCN2CCN(c3ccccc3OC)CC2)cc1	BAZ2B block inconclusive, Sfp PPTase inh 50.1µM, G9a inh 50.1µM
O=C(NC(=O)c1ccc(F)cc1F)Nc1ccc(Cl)cc1	G9a inh 45µM (no result: L3MBTL1 block)
COc1ccc(CCNC(=O)CNCC2CCCO2)cc1OC (configuration not stated)	BAZ2B block inconclusive, Sfp PPTase inh 63µM, JMJD2A Tudor 3.5µM, HP1b binding inh inconclusive, G9a inh 8.9µM
CCOC(=O)CSC1=C(C#N)C(c2sccc2C)C(C(C)=O)=C(C)N1 (configuration not stated)	Sfp PPTase inh inconclusive
Cc1ccccc1Nc1oc(-c2ccccc2)nc1-c1cccs1	none (no result: BAZ2B block, JMJD2A Tudor, HP1b binding inh, L3MBTL1 block, G9a inh)
CC1=C(/C=C/C(C)=C/C=C/C(C)=C/C(=O)O)C(C)(C)CCC1O (configuration not stated)	none (no result: BAZ2B block, JMJD2A Tudor, HP1b binding inh, L3MBTL1 block)
O=C(Nc1nnc(SCC(=O)N2CCOCC2)s1)c1ccccc1	JMJD2A Tudor inconclusive, G9a inh 10µM
Cc1nc(Cl)cc(N/N=C/c2ccc(O)cc2)n1	none
Cc1ccc(C2Nc3cc(C)c(C)cc3-n3c(-c4ccccc4)c4c(=O)n(C)c(=O)n(C)c4c32)o1 (configuration not stated)	none (no result: Sfp PPTase inh, L3MBTL1 block)
O=C(c1ccc(Nc2nc3ccccc3n3nnnc23)cc1)N1CCN(c2ccc(F)cc2)CC1	none (no result: Sfp PPTase inh, L3MBTL1 block)
CCN(CCCNC(=O)c1ccc(Sc2ccc(Cl)cc2)c(NC(C)=O)c1)c1ccccc1	JMJD2A Tudor inconclusive, G9a inh inconclusive (no result: Sfp PPTase inh, L3MBTL1 block)
CC1=C(c2ccc(C)cc2)S(=O)(=O)N(Cc2ccc(C(=O)NCc3cccc(C)c3)cc2)C1=O	none (no result: Sfp PPTase inh, L3MBTL1 block)
COc1ccccc1N1CCN(CCn2c(=O)c3c(c4ccccc4n3C)n(C)c2=O)CC1	none (no result: BAZ2B block, JMJD2A Tudor, HP1b binding inh, L3MBTL1 block)
Nc1c(SCCC(=O)O)ccc2c1C(=O)c1ccccc1C2=O	BAZ2B block 40µM, JMJD2A Tudor inconclusive, HP1b binding inh inconclusive, G9a inh 35µM (no result: L3MBTL1 block)
COC(=O)N1CCC[C@@]2(CCN(C(=O)Nc3cccc(C#N)c3)C2)C1	none (no result: BAZ2B block, JMJD2A Tudor, HP1b binding inh, L3MBTL1 block)
CC1(CCc2ccccc2)NC(=O)N(CC(=O)O)C1=O (configuration not stated)	none (no result: L3MBTL1 block)
COc1ccccc1CNC(=O)Cn1cc2c(n1)-c1c(oc(C(=O)N3CCOCC3)c1C)CC2	none (no result: Sfp PPTase inh, L3MBTL1 block)
Nc1c(C(=O)O)ccc2c1C(=O)c1ccccc1C2=O	BAZ2B block 35µM, JMJD2A Tudor inconclusive, HP1b binding inh inconclusive, G9a inh 35µM
COc1ccc2c(c1)cc1c(=O)n(CC(=O)NCCc3ccccc3)nc(C)n12	none (no result: Sfp PPTase inh, L3MBTL1 block)
CCC1CCCCN1C(=S)NC(=O)c1ccc(F)c(S(=O)(=O)N2CCOCC2)c1 (configuration not stated)	G9a inh 44.7µM
Cc1onc(-c2ccccc2Cl)c1C(=O)Nc1ccc(-n2nncc2-c2ccco2)cc1	BAZ2B block inconclusive, JMJD2A Tudor inconclusive, G9a inh 40µM
Cc1ccc(Oc2ccccc2/C=C2\SC(=O)N(C)C2=O)cc1	none
Cc1ccc(C(=O)c2cn(Cc3ccccc3F)c3cc4c(cc3c2=O)OCO4)cc1	none (no result: Sfp PPTase inh, L3MBTL1 block)
CC(=O)N1CCC[C@@]2(CCN(C(=O)Nc3cccc(C#N)c3)C2)C1	none (no result: BAZ2B block, JMJD2A Tudor, HP1b binding inh, L3MBTL1 block)
[O-]/C(=C(\C(=S)Nc1ccc(SC(F)F)cc1)[n+]1ccccc1)c1cc(Cl)ccc1Cl	BAZ2B block inconclusive, JMJD2A Tudor inconclusive, G9a inh 35µM (no result: L3MBTL1 block)
